For this experiment, the target named is AMP-activated protein kinase, AMPK (Homo sapiens) (UniProt P54646+O43741+P54619+Q9UGJ0+Q9Y478+Q13131+Q9UGI9). Kind of experiment: AMP-dependent Kinase enzyme assay. An in vitro enzyme assay that detects ADP turnover that is directly proportional to AMPK activity. This uses naive AMPK that is activated during the assay with MK-8722. The class given is functional. The arrangement: scale not given: direction of the effect not stated beside the values. Particulars: 30 µM.
Regarding `CN1CC2(CCCN(CCOCc3ccccc3)C2)OC1=O` (stereo not given), the Percent Effect is -1.54%.
In the case of `c1cn(Cc2ccc(N3CCCN(C4CCCC4)CC3)nc2)cn1` it was 11.7%.
For the compound `O=C(CNc1ccc(OC2CCOC2)cc1)NCc1ccc(F)cc1` (stereo not given), the Percent Effect is 18.1%.
Turning to `COc1ccc(O)c(C(=O)NCC2CCCN(C3CCOCC3)C2)c1` (stereo not given), the Percent Effect was 12.5%.
Take `CCC1COCCN1C(=O)NCc1nccn1Cc1ccccc1` (stereo not given): the Percent Effect was -0.566%.
As for `COc1ncccc1-c1cc(C(=O)NC2CC2)ccn1`, the Percent Effect was -1.79%.
For the compound `c1nn(C2CCCCC2)cc1-c1cncn1CCCN1CCCCC1`, the Percent Effect was found to be 1.56%.
In the case of `CCC[C@H]1CN(c2cncc(C(=O)N3CCCCC3)n2)C[C@@H]1N(C)C` it was 14.2%; in that of `COC(=O)c1ccc(C(=O)NCc2ccco2)nc1`, -1.39%; in that of `CCc1cc(NCCCNS(C)(=O)=O)nc(-c2ccccn2)n1`, -7.82%.
In the case of `Cc1cnn(CCCNC(=O)NCCC(=O)Nc2ccccc2)c1` it was 11.1%; in that of `CC1CN(C)CCN1C(=O)c1cccn1Cc1cccnc1` (stereo not given), -3.9%; in that of `CN(CCCO)C(=O)c1cc(COc2ccc3c(c2)CCCC3)on1`, -1.01%.
With `COC(=O)C1CN(Cc2ccn(-c3ccc(F)cc3)n2)C[C@@H](C)O1` (stereo not given in full), the Percent Effect is -6.96%.
For `Cc1nsc(N2CCN(CC(=O)N(C3CC3)C(C)C3CC3)CC2)n1` (stereo not given), the Percent Effect is 7.84%.
In the case of `Cc1cc(C)c(NC(=O)Nc2cnn(CC(O)CN(C)C)c2)c(C)c1` (stereo not given) it was 0.923%.
In the case of `COC(=O)c1cc2n(n1)CCN(C(=O)c1csc(CN(C)C)n1)C2` it was 1.89%; in that of `O=C1NCCCCC1NC(=O)N1CCCc2cc(F)ccc21` (stereo not given), 6.88%.
In the case of `O=C(NCC1CCOC1)c1cc(-c2ccc(F)cc2)[nH]n1` (stereo not given) it was -0.741%; in that of `CN(CCCO)Cc1cc(Cl)ccc1OCC(O)CN1CCCCCC1` (stereo not given), -10.6%.

Values taken from ChEMBL document CHEMBL3988442, “University of Dundee, Small-Polar-MMV Screening Library” (2021).
